For some assays here: Entries with a potency or affinity are not part of this list. Activity calls are given as the source filed them.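 Rule for the calls, unless noted: active = earlier screen potentiator hit that boosts the TRPC4 ion channel at some dose, with a dose response; inactive = no potentiation, no dose response, or not a prior hit.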
Columns and labels:
[1] = test system: TRPC4 beta (transient receptor potential cation channel C4), mouse; test: TRPC4 cation channel opening, retest – cell-based, Fluo4 calcium, HEK293 TRPC4beta/mu-opioid, duplicates, 10 µM, confirmation (AID 2426;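 active = fluorescence ratio normalized to control raised more than 50% in primary screen plus both repeat runs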); details: Fluo4 calcium fluorescence, at 10 µM; hits give high values
[2] = test system: transient receptor potential cation channel C4 beta (TRPC4), mouse; test: TRPC4 cation channel opening, second retest – cell-based, second round, Fluo4, HEK293 TRPC4beta/mu-opioid, 1 µM, confirmation (AID 2461;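 active = primary screen active and over 50% activation in each of two duplicate runs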); details: Fluo4 calcium fluorescence, at 1 µM; hits give high values
[3] = test system: TRPC4 (transient receptor potential cation channel C4 beta), mouse; test: potentiation of DAMGO EC20 TRPC4 response – cell-based, second round, Fluo-4, HEK293 TRPC4beta/mu-opioid, 1 µM, confirmation (AID 2554;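 active = primary screen hit whose fluorescence ratio, in both repeats, exceeds the weak agonist control mean by 3 SD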); details: DAMGO EC20, Fluo-4 calcium flux, at 1 µM; hits give high values
[4] = test system: TRPC4 beta (transient receptor potential cation channel C4), mouse; test: potentiation of DAMGO EC20 TRPC4 response – cell-based, Fluo-4, HEK293 TRPC4beta/mu-opioid, confirmation (AID 2555;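 active = primary screen hit whose calcium fluorescence ratio, in both repeats, exceeds the weak agonist control mean by 3 SD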); details: DAMGO EC20, Fluo-4 calcium flux, at 10 µM; hits give high values
[5] = target: Short transient receptor potential channel 4 (Mus musculus) (UniProt Q9QUQ5); test: blockers of DAMGO-evoked TRPC4 calcium flux – cell-based, Fluo4, HEK293 TRPC4beta/mu-opioid, confirmation (AID 2636;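 active = calcium signal cut by more than 3 SD below the full-agonist control yet still positive, in both repeats and the earlier primary screen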); details: at 10 µM; hits give high values
[6] = target: Short transient receptor potential channel 4 (Mus musculus) (UniProt Q9QUQ5); test: blockers of DAMGO-evoked TRPC4 calcium flux – cell-based, second round, Fluo4, HEK293 TRPC4beta/mu-opioid, 1 µM, confirmation (AID 2637;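 active = calcium signal ratio cut to more than 3 SD under the fully stimulated control mean yet still positive, in both repeats and the primary screen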); details: at 1 µM; hits give high values
[7] = target: Short transient receptor potential channel 4 (Mus musculus) (UniProt Q9QUQ5); test: calcium entry via TRPC4 opening agents – cell-based, HEK293 TRPC4/mu-opioid, Fluo-4 calcium, dose response (AID 434937;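 active = primary screen activator hit with a dose response curve and TRPC4 channel activation at any tested dose; inactive = no activation, no dose response, or not a primary hit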)
[8] = target: Short transient receptor potential channel 4 (Mus musculus) (UniProt Q9QUQ5); test: potentiation of DAMGO-evoked TRPC4 calcium signal – cell-based, HEK293 TRPC4/mu-opioid, Fluo-4 calcium, EC20 DAMGO, dose response (AID 434941);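 note: calcium entry triggered by an EC20 dose of DAMGO at the co-expressed mu-opioid receptor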
[9] = target: Short transient receptor potential channel 4 (Mus musculus) (UniProt Q9QUQ5); test: block of DAMGO-driven TRPC4 calcium entry – cell-based, HEK293 TRPC4/mu-opioid, Fluo-4 calcium, dose response (AID 434942;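 active = primary screen inhibitor hit that blocks the TRPC4 channel at some tested dose, yielding a dose curve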)
[10] = target: Short transient receptor potential channel 6 (Mus musculus) (UniProt Q61143); test: TRPC6 blockade by TRPC4 inhibitor hits – cell-based, HEK293, membrane potential dye, duplicate, selectivity assay for TRPC4 inhibitor project, confirmation (AID 434948;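 active = active in primary screen and both duplicates, each dropping signal beyond three positive-control SD with fluorescence still positive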); details: HEK293 TRPC6, membrane potential dye fluorescence, at 10 µM, stimulated with maximal-effect acetylcholine; hits give high values
[11] = target: Short transient receptor potential channel 6 (Mus musculus) (UniProt Q61143); test: TRPC6 opening by TRPC4 activator hits – cell-based, HEK293, membrane potential dye, duplicate, selectivity assay for TRPC4 activator project, confirmation (AID 434950;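 active = membrane potential signal rise above negative control mean plus 3 SD in both duplicates, also active in the earlier TRPC4 screen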;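 for activation: 0% = buffer only wells and 100% = acetylcholine maximal-effect wells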); details: HEK293 TRPC6, membrane potential fluorescence, at 10 µM; activation: hits give high values; outcome: activation
[12] = target: Short transient receptor potential channel 6 (Mus musculus) (UniProt Q61143); test: positive modulators of mouse TRPC6 channel – HEK293 cells, membrane potential dye, duplicate, selectivity assay for TRPC4 potentiator project, confirmation (AID 434952;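 active = compound raising the membrane signal above positive-control mean plus 3 SD in both repeats, and a primary screen hit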); details: HEK293 TRPC6, membrane potential dye fluorescence, at 10 µM, maximal acetylcholine added after compound; hits give high values
[13] = target: Short transient receptor potential channel 4 (Mus musculus) (UniProt Q9QUQ5); test: calcium flux activators in TRPC4/5HT1a cells, counter-screen for TRPC4 activator project, cell-based, second counter screen, HEK293 TRPC4/5HT1a, Fluo-4 (AID 434977;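 active = calcium signal rise above buffer-control mean plus 5 SD in both duplicates, and also a hit in the primary screen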); details: Fluo-4 calcium flux, at 10 µM; hits give high values
[14] = serotonin-gated TRPC4 signal block – cell-based, second counter screen, HEK293 TRPC4/5HT1a, Fluo-4, counter-screen for TRPC4 inhibitor project, confirmation (AID 434978;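 active = primary screen active whose calcium signal fell more than 3 SD beyond the full-serotonin control mean in both duplicate plates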;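 note: serotonin given first at submaximal then at maximal dose after compound preincubation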); details: Fluo-4 calcium flux, at 10 µM, serotonin added to trigger calcium flux; hits give high values
[15] = test system: TRPC4 (mouse), co-expressed with 5HT1a in HEK293; test: enhancement of serotonin-evoked TRPC4 response – cell-based, second counter screen, HEK293 TRPC4/5HT1a, Fluo-4, counter-screen for TRPC4 potentiator project, confirmation (AID 434979;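 active = signal rise over 3 SD above mean of control wells given weak agonist, in both repeats and first screen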); details: Fluo-4 calcium flux, at 10 µM, serotonin added at its EC20 dose; hits give high values
[16] = nonspecific calcium rise without TRPC4 – cell-based, HEK293 mu-opioid receptor line, counter-screen for TRPC4 activator project, confirmation (AID 449723;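 active = hit in primary screen, with calcium signal over 5 SD above buffer well mean in both duplicates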;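 note: counter screen cells carry the mu-opioid receptor alone and lack TRPC4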); details: HEK293 mu-opioid cells, Fluo-4 calcium fluorescence, at 10 µM; hits give high values
[17] = nonspecific potentiation of DAMGO calcium response – cell-based, HEK293 mu-opioid receptor line, counter-screen for TRPC4 allosteric potentiator project, confirmation (AID 449724;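 active = calcium signal rise more than 3 SD above the low-dose agonist control mean, in both duplicate plates and the primary screen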); details: HEK293 mu-opioid receptor cells, Fluo-4 calcium flux, at 10 µM, compound added before EC20 DAMGO stimulus; hits give high values

Chain of Short transient receptor potential channel 4 (Mus musculus) (Q9QUQ5 whole entry, looked up): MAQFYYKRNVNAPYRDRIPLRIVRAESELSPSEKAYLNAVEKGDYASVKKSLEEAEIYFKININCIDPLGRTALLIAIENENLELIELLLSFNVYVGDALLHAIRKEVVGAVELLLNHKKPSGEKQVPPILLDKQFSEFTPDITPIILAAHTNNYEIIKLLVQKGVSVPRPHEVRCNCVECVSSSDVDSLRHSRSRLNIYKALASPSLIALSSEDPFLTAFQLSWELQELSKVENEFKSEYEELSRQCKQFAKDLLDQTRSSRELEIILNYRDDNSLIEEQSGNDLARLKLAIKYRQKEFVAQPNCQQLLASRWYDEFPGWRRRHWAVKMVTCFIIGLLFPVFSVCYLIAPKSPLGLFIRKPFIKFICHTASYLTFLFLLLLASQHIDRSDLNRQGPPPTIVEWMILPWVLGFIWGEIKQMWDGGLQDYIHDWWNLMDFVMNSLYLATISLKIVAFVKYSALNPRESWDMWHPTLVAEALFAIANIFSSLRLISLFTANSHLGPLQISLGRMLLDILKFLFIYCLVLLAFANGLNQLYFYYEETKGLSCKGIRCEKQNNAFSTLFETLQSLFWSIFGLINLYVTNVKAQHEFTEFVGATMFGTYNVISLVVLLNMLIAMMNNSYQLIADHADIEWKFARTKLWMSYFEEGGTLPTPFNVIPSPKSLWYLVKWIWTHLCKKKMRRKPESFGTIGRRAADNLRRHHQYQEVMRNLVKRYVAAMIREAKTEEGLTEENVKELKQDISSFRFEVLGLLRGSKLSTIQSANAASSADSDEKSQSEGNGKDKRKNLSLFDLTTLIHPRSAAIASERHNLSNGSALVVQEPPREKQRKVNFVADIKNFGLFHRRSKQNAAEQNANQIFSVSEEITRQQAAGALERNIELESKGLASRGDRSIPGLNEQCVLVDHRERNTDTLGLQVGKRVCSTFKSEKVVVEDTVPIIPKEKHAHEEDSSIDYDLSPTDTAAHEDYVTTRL
Chain of Short transient receptor potential channel 6 (Mus musculus) (Q61143 whole entry, looked up): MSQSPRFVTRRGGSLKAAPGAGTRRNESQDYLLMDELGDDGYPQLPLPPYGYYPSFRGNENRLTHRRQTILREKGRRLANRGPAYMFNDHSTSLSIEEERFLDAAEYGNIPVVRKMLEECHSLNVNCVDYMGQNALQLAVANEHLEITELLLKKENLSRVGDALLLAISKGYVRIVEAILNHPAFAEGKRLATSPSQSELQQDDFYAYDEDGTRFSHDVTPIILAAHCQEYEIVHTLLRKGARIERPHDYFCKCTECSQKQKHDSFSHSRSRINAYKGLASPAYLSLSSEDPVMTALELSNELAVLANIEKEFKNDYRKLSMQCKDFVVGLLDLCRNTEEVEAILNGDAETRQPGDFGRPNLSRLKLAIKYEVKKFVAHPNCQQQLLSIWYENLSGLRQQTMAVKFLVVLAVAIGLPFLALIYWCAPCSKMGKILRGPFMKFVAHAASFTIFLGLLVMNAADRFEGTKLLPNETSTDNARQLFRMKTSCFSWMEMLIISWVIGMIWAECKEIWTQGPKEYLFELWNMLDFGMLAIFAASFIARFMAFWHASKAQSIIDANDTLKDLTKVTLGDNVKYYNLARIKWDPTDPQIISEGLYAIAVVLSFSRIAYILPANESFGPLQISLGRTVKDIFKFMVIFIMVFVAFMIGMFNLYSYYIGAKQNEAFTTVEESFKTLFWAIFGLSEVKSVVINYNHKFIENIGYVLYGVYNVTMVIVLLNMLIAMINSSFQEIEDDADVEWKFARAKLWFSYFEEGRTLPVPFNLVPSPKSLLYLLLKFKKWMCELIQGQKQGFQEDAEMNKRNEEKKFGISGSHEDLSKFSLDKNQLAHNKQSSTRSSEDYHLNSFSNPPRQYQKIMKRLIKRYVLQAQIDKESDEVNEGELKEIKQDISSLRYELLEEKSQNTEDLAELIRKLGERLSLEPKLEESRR

O=[N+]([O-])c1c(Nc2cccc(O)c2)cc(Cl)c2nonc12
inactive: outcome [1] | outcome [2] | outcome [3] | outcome [4] | outcome [5] | outcome [6] | outcome [7] | outcome [8] | outcome [9] | outcome [10] | outcome [11] | outcome [12] | outcome [13] | outcome [14] | outcome [15] | outcome [16] | outcome [17]

Cc1cc(NC(=O)CCN2CCN(Cc3ccccc3)CC2)ccc1Br
active: potentiation [3] 18%
inactive: outcome [1] | outcome [2] | outcome [4] | outcome [5] | outcome [6] | outcome [7] | outcome [8] | outcome [9] | outcome [10] | outcome [11] | outcome [12] | outcome [13] | outcome [14] | outcome [15] | outcome [16] | outcome [17]

O=C(NCCCN1CCCC1=O)c1ccc(CNS(=O)(=O)c2ccc(F)cc2)cc1
active: potentiation [15] 14.7%
inactive: outcome [1] | outcome [2] | outcome [3] | outcome [4] | outcome [5] | outcome [6] | outcome [7] | outcome [8] | outcome [9] | outcome [10] | outcome [11] | outcome [12] | outcome [13] | outcome [14] | outcome [16] | outcome [17]

c1ccc(Nc2c3c(nc4ccccc24)CCC3)cc1
inactive: outcome [1] | outcome [2] | outcome [3] | outcome [4] | outcome [5] | outcome [6] | outcome [7] | outcome [8] | outcome [9] | outcome [10] | outcome [11] | outcome [12] | outcome [13] | outcome [14] | outcome [15] | outcome [16] | outcome [17]

O=C(CNc1ccc(Br)cc1)c1ccc(O)cc1
inactive: outcome [1] | outcome [2] | outcome [3] | outcome [4] | outcome [6] | outcome [7] | outcome [8] | outcome [9] | outcome [11] | outcome [12] | outcome [13] | outcome [14] | outcome [15] | outcome [16] | outcome [17]
active: inhibition [5] 82% | inhibition [10] 60.5%

CC1CCCCC1NC(=O)c1cc2ccccc2o1 (stereo unspecified)
active: potentiation [4] 46% | potentiation [15] 42.2%
inactive: outcome [1] | outcome [2] | outcome [3] | outcome [5] | outcome [6] | outcome [7] | outcome [8] | outcome [9] | outcome [10] | outcome [11] | outcome [12] | outcome [13] | outcome [14] | outcome [16] | outcome [17]

Cc1ccc(-n2c(SCc3cc(=O)n4ccsc4n3)nnc2-c2cccnc2)c(C)c1
inactive: outcome [1] | outcome [2] | outcome [3] | outcome [4] | outcome [5] | outcome [6] | outcome [7] | outcome [8] | outcome [9] | outcome [10] | outcome [11] | outcome [12] | outcome [13] | outcome [14] | outcome [15] | outcome [16] | outcome [17]

Cc1cc(S(=O)(=O)N2CCC(N3CCCCC3)CC2)ccc1-n1cnnn1
active: potentiation [3] 11% | potentiation [4] 11% | potentiation [15] 19.1%
inactive: outcome [1] | outcome [2] | outcome [5] | outcome [6] | outcome [7] | outcome [8] | outcome [9] | outcome [10] | outcome [11] | outcome [12] | outcome [13] | outcome [14] | outcome [16] | outcome [17]

Cc1cc(N2CCN(C)CC2)n2cc(-c3ccc(F)cc3)nc2n1
inactive: outcome [1] | outcome [2] | outcome [4] | outcome [5] | outcome [6] | outcome [7] | outcome [8] | outcome [9] | outcome [10] | outcome [11] | outcome [12] | outcome [13] | outcome [14] | outcome [16] | outcome [17]
active: potentiation [3] 11% | potentiation [15] 26.1%

COc1ccc(CNCC(O)(c2ccccc2)c2ccccc2)cc1OC
inactive: outcome [1] | outcome [2] | outcome [3] | outcome [4] | outcome [5] | outcome [6] | outcome [7] | outcome [8] | outcome [9] | outcome [10] | outcome [11] | outcome [12] | outcome [13] | outcome [14] | outcome [15] | outcome [16] | outcome [17]

COc1cc(/C=C/C(=O)OCC(=O)Nc2c(C)n(C)n(-c3ccccc3)c2=O)ccc1OCC#N
inactive: outcome [1] | outcome [2] | outcome [3] | outcome [4] | outcome [5] | outcome [6] | outcome [7] | outcome [8] | outcome [9] | outcome [10] | outcome [12] | outcome [13] | outcome [14] | outcome [15] | outcome [16] | outcome [17]
active: activation [11] 39.5%

COc1ccc(NS(=O)(=O)c2cccc(C(=O)N3CCN(Cc4cc(OC)ccc4OC)CC3)c2)cc1
inactive: outcome [1] | outcome [2] | outcome [3] | outcome [4] | outcome [5] | outcome [6] | outcome [7] | outcome [8] | outcome [9] | outcome [10] | outcome [11] | outcome [12] | outcome [13] | outcome [14] | outcome [15] | outcome [16] | outcome [17]

Cc1cccc(N2CCN(C(=O)C3(S(=O)(=O)c4ccc(Cl)cc4)CC3)CC2)c1C
active: potentiation [4] 13% | potentiation [15] 15.1%
inactive: outcome [1] | outcome [2] | outcome [3] | outcome [5] | outcome [6] | outcome [7] | outcome [8] | outcome [9] | outcome [10] | outcome [11] | outcome [12] | outcome [13] | outcome [14] | outcome [16] | outcome [17]
